This is an account of results in PubChem BioAssay (NCATS).

Inconclusive results are not listed. A call without a number means that no potency is given here. Activity calls are given as the source filed them. The call rests on the fitted dose curve; in most records, active means well fitted curve in the direction sought with a large enough effect; inconclusive means small, poorly fitted or top-dose-only effect, or another doubt; inactive means no such curve, though single readings can be large; an effect the other way counts as inactive or inconclusive.

The nature of assay [1]: qHTS of Trypanosoma Brucei Inhibitors: LOPAC Validation (AID 624147). In outline:
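Assay buffer: 50 mM TEA pH 7.2, 100 mM KCl, 10 mM MgCl2, 0.05% BSA, 0.01% Tween-20. Pyruvate kinase from T. brucei plus substrate met compound, then ADP (130 uM final). Luminescence was read post 45 min RT.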

The target in assay [2] is Glucagon-like peptide 1 receptor (Homo sapiens) (UniProt P43220). The experiment in a line: qHTS of GLP-1 Receptor Agonists: LOPAC Validation (AID 624148).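 Further: higher luminescence signal means agonism.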 In outline: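 HEK293 cells stably co-expressing GLP-1R and a cAMP-responsive luciferase reporter, plated 12 hours before compound, then incubated 4-6 hr at 37 deg C. Luminescence read 12 min after detection reagent.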

Assay [3] is described as follows: HTS Assay for Allosteric Antagonists of the Human D2 Dopamine Receptor: Hit Validation in HTRF (AID 624455). Further: potency means the concentration at half of the fitted maximal effect.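 Further: stable D1 dopamine receptor cell line scored for blocking the D1 response.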 Summed up: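 Inhibition of the D1-mediated response is measured by HTRF in cells that stably express the D1 dopamine receptor. Compounds reaching this step are hits from calcium-flux antagonism testing at EC80 dopamine in inducible Hek293 Trex D2 cells.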

A short description of assay [4]: qHTS of Nrf2 Activators: LOPAC Validation (AID 624149). In outline: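 Cells (AREc32_Fluc) are plated at 1000 per well in OPTI-MEM containing 5% FBS and left overnight. Compounds are pinned in and incubated 24 hr at 37 deg C, and firefly luciferase is detected with Steady-Glo.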
Assay [5] addresses Glutaminase kidney isoform, mitochondrial (Homo sapiens) (UniProt O94925). The experiment in a line: qHTS for Inhibitors of Glutaminase (GLS): LOPAC Validation (AID 624146). Further: nearly all actives have a fitted effect of over 60% in size. Further: potency means the concentration at half of the fitted maximal effect. Summed up:
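Glutamate formation by hKGA was monitored fluorometrically using coupled glutamate oxidase, HRP and Amplex Red. Substrate was added as 1 mM L-glutamine solution; incubation was 30 min at RT after an initial read.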

Sequence of Glucagon-like peptide 1 receptor (Homo sapiens) (P43220 whole entry, looked up): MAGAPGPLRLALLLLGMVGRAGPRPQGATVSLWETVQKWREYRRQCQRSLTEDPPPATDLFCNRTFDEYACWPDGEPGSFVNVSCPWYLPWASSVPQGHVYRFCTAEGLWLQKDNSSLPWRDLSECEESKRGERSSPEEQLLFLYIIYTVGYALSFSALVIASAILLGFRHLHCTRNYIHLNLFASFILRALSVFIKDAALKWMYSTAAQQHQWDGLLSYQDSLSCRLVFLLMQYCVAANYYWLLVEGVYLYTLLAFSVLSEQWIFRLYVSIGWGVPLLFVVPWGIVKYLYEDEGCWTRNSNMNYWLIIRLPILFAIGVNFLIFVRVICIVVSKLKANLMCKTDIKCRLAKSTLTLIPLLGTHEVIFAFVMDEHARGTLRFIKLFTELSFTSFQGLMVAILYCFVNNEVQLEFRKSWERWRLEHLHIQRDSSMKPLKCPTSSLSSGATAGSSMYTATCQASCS
Sequence of Glutaminase kidney isoform, mitochondrial (Homo sapiens) (O94925 whole entry, looked up, canonical isoform): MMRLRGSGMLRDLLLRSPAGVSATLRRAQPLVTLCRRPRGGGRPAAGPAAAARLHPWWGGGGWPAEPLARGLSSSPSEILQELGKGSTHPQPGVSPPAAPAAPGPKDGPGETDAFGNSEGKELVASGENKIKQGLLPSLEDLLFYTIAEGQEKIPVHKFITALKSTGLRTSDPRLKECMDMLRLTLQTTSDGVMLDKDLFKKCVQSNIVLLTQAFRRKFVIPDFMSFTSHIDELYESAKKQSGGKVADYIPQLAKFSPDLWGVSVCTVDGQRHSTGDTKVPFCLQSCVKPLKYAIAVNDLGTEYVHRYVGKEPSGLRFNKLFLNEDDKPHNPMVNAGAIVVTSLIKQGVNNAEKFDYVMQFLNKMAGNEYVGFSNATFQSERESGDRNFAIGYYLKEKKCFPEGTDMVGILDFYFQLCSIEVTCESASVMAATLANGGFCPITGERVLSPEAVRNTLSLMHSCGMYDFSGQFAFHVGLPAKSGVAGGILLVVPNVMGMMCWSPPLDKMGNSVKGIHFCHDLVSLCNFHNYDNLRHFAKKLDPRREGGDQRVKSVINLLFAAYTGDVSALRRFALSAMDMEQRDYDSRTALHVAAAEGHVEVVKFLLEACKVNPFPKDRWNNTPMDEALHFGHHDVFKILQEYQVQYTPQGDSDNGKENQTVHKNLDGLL

Consider `CN(C(=O)Cc1ccc(Cl)c(Cl)c1)C(CN1CCCC1)c1cccc(OCC(=O)O)c1` (stereo unspecified), for which the Potency result in assay [1] and in assay [3] was “inactive” throughout. In assay [2], the result was inactive.
As to `N[C@@]1(C(=O)O)CC[C@@H](C(=O)O)C1`, the Potency entry in assay [1], in assay [4] and in assay [3] was “inactive” in each case. In addition, the compound was classed as inactive in assay [2].
As to `CCCN1CCc2cccc3c2[C@H]1Cc1ccc(O)c(O)c1-3`, in assay [2], the compound was classed as inactive. Besides, in assay [4], the Potency entry is “inactive”.
For `C[C@H](N)CN1CCc2ccc(Br)cc21`, the Potency entry in assay [1], in assay [4] and in assay [3] was “inactive” each time. Also, in assay [2], the call was inactive.
With `C=CCN1CCc2cccc3c2[C@H]1Cc1ccc(O)c(O)c1-3`, the Potency in assay [5] is 891 nM (active); in assay [3], 51.7 nM (active). The result in assay [2] was inactive. In assay [4], the Potency result was “inactive”.
On to `NC(C(=O)O)c1cc(=O)[nH]o1` (stereo unspecified), for which the Potency entry in assay [1], in assay [4] and in assay [3] was “inactive” throughout. The result in assay [2] was inactive.
Regarding `CCn1cnc2c(Nc3cccc(Cl)c3)nc(N[C@@H]3CCCC[C@@H]3N)nc21`, the Potency entry in assay [1], in assay [4] and in assay [3] was “inactive” in each case. The call in assay [2] was inactive.
`COc1ccc2c(c1)C13CCCCC1C(C2)N(C)CC3` (stereo unspecified): the Potency result in assay [1], in assay [4] and in assay [3] was “inactive” each time. Besides, the call in assay [2] was inactive.
Regarding `CC(Cc1ccc(OCC(=O)O)cc1)NCC(O)c1cccc(Cl)c1` (stereo unspecified), the Potency result in assay [5], in assay [1], in assay [4] and in assay [3] was “inactive” throughout.
Take `C[N+]1(C)CCc2cc3c(cc2[C@H]1[C@@H]1OC(=O)c2c1ccc1c2OCO1)OCO3`: the Potency result in assay [1], in assay [4] and in assay [3] was “inactive” each time. Further, the compound was called inactive in assay [2].
For the compound `CC(=O)OCC1=C(C(=O)O)N2C(=O)[C@@H](NC(=O)CCC[C@@H](N)C(=O)O)[C@H]2SC1`, the Potency result in assay [1], in assay [4] and in assay [3] was “inactive” throughout. In addition, the call in assay [2] was inactive.
As to `C[C@@H]1[C@@H]2Cc3ccc(O)cc3[C@@]1(C)CCN2CC1CC1`, the Potency entry in assay [1] was “inactive”.
In the case of `CCCN(CCC)[C@@H]1CCc2cccc(O)c2C1`, the Potency entry in assay [1] and in assay [4] was “inactive” throughout. The compound was called inactive in assay [2].
As for `C[C@@H]1O[C@@H](O[C@H]2C[C@@H](O)[C@]3(CO)[C@@H]4C(CC[C@]3(O)C2)[C@@]2(O)CC[C@H]([C@@H]3COC(=O)C3)[C@@]2(C)C[C@H]4O)[C@H](O)[C@H](O)[C@H]1O` (stereo partly specified), the Potency result in assay [1] was “inactive”. Also, the call in assay [2] was inactive.
As to `C=CCN1CC[C@]23c4c5ccc(O)c4O[C@@H]2/C(=N/N=C2\CC[C@@]4(O)C6Cc7ccc(O)c8c7[C@@]4(CCN6CC=C)[C@@H]2O8)CC[C@@]3(O)C1C5`, the Potency entry in assay [1], in assay [4] and in assay [3] was “inactive” each time. In assay [2], the result was inactive.
Consider `NC(Cc1ccc(N(CCCl)CCCl)cc1)C(=O)O` (stereo unspecified), for which the Potency entry in assay [1] and in assay [3] was “inactive” each time. Besides, the compound was classed as inactive in assay [2].
As for `CCCCCCCCCCCCCC(=O)O[C@@H]1[C@@H](C)[C@@]2(O)[C@@H](C=C(CO)C[C@@]3(O)C(=O)C(C)=C[C@@H]23)C2C(C)(C)[C@@]21OC(C)=O` (stereo partly specified), the Potency result in assay [1] and in assay [4] was “inactive” each time. Also, the outcome in assay [2] was inactive.
Consider `CC(C)(C)c1cc(C=C(C#N)C#N)cc(C(C)(C)C)c1O`, for which, in assay [2], the result was inactive. For the same compound, the Potency entry in assay [4] and in assay [3] was “inactive” in each case.
For the compound `CCCN1CCC[C@@H](c2cccc(O)c2)C1`, the Potency result in assay [1] is “inactive”. Also, in assay [2], the compound was called inactive.
Regarding `N#CCCN`, the Potency result in assay [1], in assay [4] and in assay [3] was “inactive” each time. Moreover, in assay [2], the compound was called inactive.
